# In PMC5540273 (PLoS ONE, 2017):
# pKd: −log10 of the molar value.
# Tested on: T1, CDC2L5
# T1 construct: gene CDK13
# 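Further: kd values determined as follow-up on hits from a single-replicate KINOMEscan panel screen.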
row,Structure (SMILES),pKd
1,CCn1c(-c2c(N)noc2C)nc2cnccc21 [SB-737856],< 5.00
2,CCn1c(-c2ccccc2)nc2cnccc21 [SB-733416],< 5.00
3,COc1ccc(CSc2nnc(-c3ccc4c(c3)CCO4)o2)cc1,< 5.00

# Tested on: T2, CDK11
# T2 construct: gene CDK19
row,Structure (SMILES),pKd
1,CC(=O)c1cccc(NC(=O)NC2CCN(c3ccnc(Nc4ccc(F)cc4)n3)C2)c1 (centres unmarked) [GSK1379710],5.70
2,Cc1cnc(N)c(/C=C/c2cncc(C(=O)NCCc3ccc(Cl)cc3Cl)c2)c1.Cl [GSK190937],6.39
3,O=c1cc(N2CCOCC2)nc2n(Cc3cccc(Cl)c3Cl)c3ccccc3n12 [GSK2299009],< 5.00
4,Nc1ncnc2occ(-c3ccc4c(c3)CCN4C(=O)Cc3cc(F)ccc3F)c12 [GSK2645446],5.96

# Tested on: CDK4-cyclinD1
row,Structure (SMILES),pKd
1,CC(=O)c1c(C)c2cnc(Nc3ccc(N4CCNCC4)cn3)nc2n(C2CCCC2)c1=O,8.89
2,CC(C)c1ccc(O)cc1Nc1ccnc2ccc(C(F)(F)F)cc12 [GW482059],< 5.00
3,CC(=O)c1c(C)c2cnc(Nc3ccn(C)n3)nc2n(C2CCCC2)c1=O,7.64

# Tested on: CDK4-cyclinD3
row,Structure (SMILES),pKd
1,CC(=O)c1c(C)c2cnc(Nc3ccc(N4CCNCC4)cn3)nc2n(C2CCCC2)c1=O,9.21
2,CC(=O)c1c(C)c2cnc(Nc3ccn(C)n3)nc2n(C2CCCC2)c1=O,8.00
3,CCc1ccc(-c2ccc3c(c2)-c2n[nH]cc2S(=O)(=O)N3C)cc1,< 5.00

# Tested on: CDK4
row,Structure (SMILES),pKd
1,CNc1nc(-c2ccc3c(N)n[nH]c3c2)cc(N2C[C@@H](C(=O)NC3CCCCC3)OC[C@H]2C)n1 [GSK2375584],< 5.00
2,O=C(Nc1n[nH]c2cc(-c3ccsc3)ccc12)C1CC1 [SB-732932],< 5.00
3,O=C1NC(=O)C(c2ccc(Cl)cc2)=C1Nc1cccc(Cl)c1 [SB-317651],< 5.00
4,COc1nccc(-c2c(-c3ccc(F)cc3)ncn2CCCN2CCOCC2)n1 [SB-282852],< 5.00
